Hits are enriched below; roughly 2.6% of the tested compounds scored in any of these assays.
eIF4H inh: inhibitors of RNA binding by human eIF4H. Q15056. eIF4H fluorescence polarization binding assay. inhibition, % at 35 µM. 290,000 compounds, 0.94% hits;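 further: calls also rest on retests at 20 µM and on dose response follow-up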
PABP1 MLLE inh: blocks PAM2 peptide binding to the PABP1 MLLE domain; P11940; GST-MLLE / FITC-PAM2 fluorescence polarization; inhibition, % at 20 µM; 360,000 compounds, 0.36% hits; in the data active means inhibition above about 35%, passing the limit was not always enough;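 further: plate controls were DMSO wells with GST-MLLE for no effect and wells lacking GST-MLLE protein for full effect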
CRFR2-BP antag: antagonists of CRF-binding protein/CRF-R2 receptor complex; inhibition, % at 11.8 µM; HEK293 CRF-R2/CRF-BP, CRF-induced calcium fluorescence; AID 588475; 350,000 compounds, 0.59% hits;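 active means inhibition of the ligand-induced calcium signal above about 50% at the single tested concentration, limit read from the data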
PHOSPHO1 inh: blocks human PHOSPHO1 phosphatase activity; Q8TCT1; recombinant PHOSPHO1, absorbance phosphatase assay; inhibition, % at 13.3 µM; 290,000 compounds, 1.1% hits; in the data active means inhibition above about 60%
PABP FP inh: PABP-poly(A) binding inhibition; PABP-poly(A) RNA binding, fluorescence polarization; inhibition, % at 35 µM; 290,000 compounds, 1% hits; AID 2014;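 further: calls also rest on retests at 20 µM and on dose response follow-up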
* = called active by the depositor; / = no result shown; + = active, no number. Unless noted, how the calls were made is not given here.

SMILES	eIF4H inh	PABP1 MLLE inh	CRFR2-BP antag	PHOSPHO1 inh	PABP FP inh
COC(=O)C=CSC(=S)C1CCCC1=N (centres undefined)	/	17.9	1.5	/	/
Cc1cccc(OCC(=O)N(Cc2cccs2)C2CCS(=O)(=O)C2)c1C (centres undefined)	83.0*	8.6	-9.3	-6.9	0.5
Cc1noc(C)c1-c1ccc(C(=O)NCc2ccc(Cl)cc2)c2occc12	/	15.3	/	/	/
CC(C)c1ccc(CN2CCC2(C)C(=O)Nc2cccc(Oc3ccccc3)c2)cc1 (centres undefined)	/	-1.7	/	/	/
Cc1cccc(C(=O)n2c(=S)nc3ccccn32)c1	-7.0	14.7	9.1	84.6*	-9.6
CCOC(=O)C(C(=O)Nc1cccc(C)n1)C1CCCCC1 (centres undefined)	-4.9	-6.0	-9.0	-5.4	8.5
C#CCNC(=O)C1=C[C@H](c2ccc3c(c2)OCO3)[C@@H](CCCO)[C@H](OCC)O1	-2.3	11.4	81.3*	26.2	3.7
Cc1c(N2C(=O)/C(=C3\C(=O)N(CC(=O)O)c4ccccc43)SC2=S)c(=O)n(-c2ccccc2)n1C	0.7	51.7*	6.0	15.2	8.6
CC(=O)c1c(C(C)=O)c(C)n(-c2ccc(C(=O)O)cc2)c1C	2.9	5.2	6.0	10.9	5.4
Cc1cc2cc(CNC(=O)c3ccc(S(=O)(=O)N4CCCCC4)cc3)ccc2n1C	-19.6	48.9*	0.6	6.7	44.9
CCCCOc1ccc(CSc2nnc(C)n2N)cc1[N+](=O)[O-]	7.6	-11.8	10.2	28.3	4.7
COc1ccc(-c2cc(NC(C)=O)c3ncc(-c4ccccc4)n3c2)c(OC)c1	/	-65.4	/	/	/
O=[N+]([O-])c1cc(/C=N\Nc2nc(-c3ccccc3)cs2)ccc1O	-2.0	-3.5	7.6	-31.1	-8.8
Cc1cc(C(=O)NCCc2ccc(Cl)cc2)c2ccccc2n1	0.4	-3.6	0.7	27.5	2.0
CC(=O)NC(c1ccccc1)c1cc(Cl)c2cccnc2c1O (centres undefined)	21.5	3.1	-4.9	-38.8	3.6
COc1cc(/C=N/NC(=O)CSc2cc(C)c(Br)cc2C)ccc1O	-5.7	-1.0	-5.9	12.1	-1.3
COc1ccc(Cl)c(-c2cc(C(=O)Nc3ccc(F)cc3)[nH]n2)c1	/	-9.2	/	/	/
CC1CCC(C(C)C)C(OCC(O)CN2CCCC(C)C2)C1 (centres undefined)	-2.0	4.4	-4.6	10.8	9.5
COCCN=C1Sc2nc3cc(C)c(C)cc3cc2CN1Cc1cccs1	-10.6	-2.2	0.9	-7.5	6.5
CCN(CC)CCNC(Cc1ccccc1)c1cccc(OC)c1 (centres undefined)	/	0.9	17.4	/	/
COc1cccc(CN(C)C(=O)c2cccc(S(=O)(=O)Nc3cccc(C)c3)c2)c1OC	/	-7.5	4.5	/	/
CN(C)c1ccc(C=C2C(=O)OC(C)(C)OC2=O)cc1	-10.3	-40.0	52.0*	23.3	12.2
CCOC(=O)C1CCN(C(c2cc3c(C)ccc(C)c3[nH]c2=O)c2nnnn2C2CCCCC2)CC1 (centres undefined)	4.3	-41.3	-0.8	74.3*	-4.1
COc1ccc(-c2cc(C(=O)N3CCN(c4ccccc4)CC3)c3ccccc3n2)cc1	56.7*	11.3	-19.5	-15.8	+
N#Cc1c(-c2cccnc2)c2c([nH]c1=S)CCCC2	-3.8	22.1	7.1	73.5*	10.9
SMILES	eIF4H inh	PABP1 MLLE inh	CRFR2-BP antag	PHOSPHO1 inh	PABP FP inh
Cn1nc(SCC(=O)O)sc1=S	-3.2	3.8	-4.5	8.8	31.4
CCn1c(C)nc2cc(C(=O)NNC(=S)Nc3ccccc3)ccc21	4.5	2.9	-11.8	-82.7	-3.5
CCOC(=O)c1c(S(=O)(=O)Nc2ccccn2)c(C)n(C)c1C	-5.0	9.6	-1.1	64.9*	3.7
O=C(NCc1cccs1)C1CCCN1C(=O)Nc1ccccc1[N+](=O)[O-] (centres undefined)	6.1	3.9	2.2	18.7	2.8
Cc1ccc2c(cnn2C(=O)CCC(=O)N2CCCCC2)c1	-11.3	11.4	70.9*	38.6	-3.6
O=C(Nc1ccccc1)c1sc(N2CCOCC2)nc1-c1ccccc1	+	-1.7	-11.2	-14.5	75.1*
COC(=O)c1sc(N2C(=O)C(O)=C(C(=O)c3ccc(C)o3)C2c2ccco2)nc1C (centres undefined)	52.2*	-18.9	8.9	4.5	34.4*
Fc1ccc(C2NC(=S)NC3=C2N2CCC3CC2)cc1 (centres undefined)	-1.9	-123.7	8.9	75.5*	2.9
COc1ccc(C(=O)COC(=O)CCNS(=O)(=O)c2ccccc2)c(OC)c1	/	-10.6	21.3	/	/
O=C1NC(=S)SC1=C1CCCCCC1	-14.6	9.3	-30.3	83.6*	9.9
